Measurements as given in ChEMBL document CHEMBL3988442, “University of Dundee, Small-Polar-MMV Screening Library” (2021).
Hit rate of the full screen: of about 38,000 compounds, about 1,200 (3.2%) showed an effect of 50% or more. The median lay at about -58%. This excerpt belongs to a sample that is enriched for strong results.

System: Plasmodium falciparum
Experiment: Calibr Malaria Delayed Death Assay SOP
Format: functional, organism-based
Parameters: scale not given: in the data most compounds retested in dose-response had high values
Conditions: concentration 4.99e-06 (unit not given; other assays of the set use mol/L)

| SMILES | Percent Effect |
| --- | --- |
| CC(Nc1nc(-c2ccccc2)nc2c1CCNCC2)c1cccnc1 (stereo not drawn) | 90.56% |
| O=C(Cn1ccc2ccccc21)NC[C@@H]1CCCN2CCCC[C@H]12 | -17.29% |
| CCO[C@H]1COC[C@@H]1NC(=O)CCc1nc(-c2ccccc2)no1 | -93.65% |
| CN1CCN(C2CCN(CCOc3ccccc3F)CC2)C1=O | -15.81% |
| O=C(NCC(=O)N1CCCCC1)c1sccc1C1CC1 | -52.19% |
| CN(Cc1ccco1)[C@@H]1CN(Cc2ccc(F)cc2)[C@@H]2CCCO[C@H]12.O=C(O)C(F)(F)F.O=C(O)C(F)(F)F | 54.29% |
| CC(C)(C)OC(=O)N1CCCc2ccc(NCc3ncc[nH]3)cc21 | 26.46% |
| CC(C)CC(CO)NS(=O)(=O)Cc1ccon1 (stereo not drawn) | -57.79% |
| c1ccc2[nH]c(C3CCN(Cc4nnc(C5CC5)o4)CC3)cc2c1 | -66.02% |
| CCc1ccc(CN(C/C=C/c2ccccc2)CCOC)nc1 | 52.86% |
| CN(C)CC(C)(O)CNC(=O)Nc1sc2ccccc2c1Cl (stereo not drawn) | 61% |
| CCCn1cc(NC(=O)c2ccncc2)ccc1=O | -98.41% |
| O=C(c1cc(Cl)c2c(c1)OCO2)N1CCN(c2cnccn2)CC1 | -89.48% |
| Cc1ccccc1N1CC2(CCN(S(=O)(=O)C3CC3)C2)CC1=O (stereo not drawn) | -190.8% |
| Cc1ccc2c(n1)N(CCN(C)C)CCN(Cc1c(C)noc1C)C2.O=C(O)C(F)(F)F.O=C(O)C(F)(F)F.O=C(O)C(F)(F)F | 61.92% |
| CN1CCN(C(=O)N2CCCC(c3nccn3CC3CCC3)C2)CC1 (stereo not drawn) | -95.73% |
| O=C(NC[C@H]1CCCC[C@H]1O)c1cccc2[nH]c(-c3cccs3)nc12 | -57.07% |
| Cc1nccn1-c1ccc(C(C)NCCc2ccccn2)cc1 (stereo not drawn) | 9.885% |
| Cl.Cl.OC(CN1CCN(Cc2ccc(F)c(F)c2)CC1)C1CC1 (stereo not drawn) | -18% |
| C[C@]1(O)CN(Cc2ccc(C(=O)O)cc2)CC[C@@H]1Oc1cccc(F)c1 | -93.08% |
| CN1CC[C@H](N(Cc2ccccc2)Cc2ccccc2)C[C@H](O)C1 | 71.85% |
| Cc1nn(C)c(C)c1-c1ccnc(N(C)Cc2noc(C(C)C)n2)n1 | -30.97% |
| O=C(NCc1cnn2cccnc12)c1cccc(CC2CCNCC2)c1 | 65.91% |
| CCOc1cncc(N2CCN(c3ccccc3F)CC2)n1 | -93.07% |

| SMILES | Percent Effect |
| --- | --- |
| CC1=N[C@@]2(CC[C@@H]3CN(CC(=O)N(C)C)C[C@@H]32)C(=O)N1CC1CC1.O=C(O)C(F)(F)F | -113.5% |
| CCN(CC1CCCN(CCc2cccc(OC)c2)C1)C(=O)CSC (stereo not drawn) | 19.02% |
| C[C@]1(O)CN(Cc2cscn2)CC[C@@H]1Oc1cccc(F)c1 | -10.93% |
| O=C1CCCN1Cc1nnc2n1CCCN(C(=O)c1ccc[nH]1)C2 | -52.27% |
| Cc1ccc(CN(Cc2ccccn2)C(=O)[C@H]2CC[C@@H](N)C2)s1 | -62.59% |
| FC(F)(F)C1CCCn2c(CNCc3ccco3)nnc21 (stereo not drawn) | -67.88% |
| CC(NC(=O)Cc1ccccc1F)(C(N)=O)c1cccc(Cl)c1 (stereo not drawn) | -10.09% |
| O=C(CN1CC(c2ccccc2)CC1=O)N1CCN(c2nccs2)CC1 (stereo not drawn) | -33.46% |
| COCC1CC2(CCN(C(=O)c3ccco3)CC2)CN1C(C)C.O=C(O)C(F)(F)F (stereo not drawn) | 24.38% |
| CCN(CC)C(=O)C1CCN(c2ccc(Cl)cc2C#N)CC1 | -152.7% |
| O=C(CCCn1cnc2ccccc2c1=O)Nc1nc[nH]n1 | -6.042% |
| C1=C(CNC2CCc3ncnn3C2)COc2ccccc21 (stereo not drawn) | -78.33% |
| N#Cc1c(SCCN2CCCCCC2)sc2c(O)cc(O)nc12 | -30.34% |
| CC(C)CN1C(=O)C2(CCN(Cc3ccoc3)C2)c2ccccc21.O=C(O)C(F)(F)F (stereo not drawn) | -29.95% |
| O=C(O)c1cc(S(=O)(=O)Nc2cccc3c2OCCO3)c(Cl)cc1F | -73.09% |
| Fc1ccc(OCCCN2CCCC(Cn3cncn3)C2)cc1 (stereo not drawn) | -24.19% |
| CCN(C(C)=O)c1nc(CN2CCCCC2Cn2cncn2)cs1 (stereo not drawn) | 7.085% |
| CC(C)NC(=O)[C@@H]1CC[C@@H]2[C@@H](CCN2Cc2cn(C)c3ccccc23)O1.O=C(O)C(F)(F)F | 76.85% |
| Cc1cc(CS(=O)(=O)NC2CCCCC2)on1 | -56.68% |
| COc1ccc(CNCC2CN(C3CC3)CCO2)cc1F (stereo not drawn) | -41.72% |
| CCN1CCCC(C)(C(=O)NCc2nccn2Cc2ccccc2)C1 (stereo not drawn) | 29.31% |
| COc1ncccc1CNC1CCc2c(ccc(=O)n2CC2CC2)C1.O=C(O)C(F)(F)F.O=C(O)C(F)(F)F (stereo not drawn) | -69.76% |
| O=C(O)Cn1nc(C2CC2)c2c(-c3cccs3)ccnc21 | -11.75% |
| Cn1ccc(C(=O)NCc2ccccc2CN2CCCCC2)cc1=O | -63.4% |

| SMILES | Percent Effect |
| --- | --- |
| CC1CCN(CCCNS(=O)(=O)c2cc(F)cc(F)c2)CC1.Cl | 61.9% |
| O=C(CCc1cccs1)Nc1ccnn1C1CCS(=O)(=O)C1 (stereo not drawn) | -51.38% |
| Cc1nc2c(c(NC3CCN(Cc4cccnc4)CC3)n1)CCNCC2 | -53.07% |
| CC1CN(C)CCN1C(=O)c1ccn(-c2ccc(F)cc2)n1 (stereo not drawn) | -53.04% |
| CC(O)CN1CCC(CNCc2ccc(S(C)(=O)=O)cc2)CC1 (stereo not drawn) | -36.2% |
| COCCC(=O)N1CC2(CCN(Cc3ccncc3)CC2)C1 | -37.67% |
| O=C(NCCn1cccc1)c1c(O)cc(F)cc1F | -181.2% |
| Cc1cccc(-c2nc(N)nc3c2CN(C(=O)c2ccncn2)C3C)c1 (stereo not drawn) | -72.66% |
| COc1ccc(CN2CCNC(=O)CC2)cc1SC(F)(F)F | 74.78% |
| CC(C)[C@H]1CN(c2ccncc2)C[C@@H]1NS(=O)(=O)N(C)C | -51.73% |
| Cc1cccc2[nH]c(-c3cn(C4CCNCC4)nn3)nc12 | 72.76% |
| Cc1nc(C)c2c(n1)CCN(Cc1ccco1)CC2 | -20.07% |
| CCOC(C)C(=O)N1CCCN(Cc2csc(CC)n2)CC1 (stereo not drawn) | -48.75% |
| CC(C)C(=O)N1CCCC2(CCCN2Cc2cccnc2)C1 (stereo not drawn) | -19.91% |
| C[C@]1(O)CN(CC(=O)N2CCCC2)CC[C@@H]1Oc1cccc(F)c1 | 21.38% |
| Cc1cccc(CN2CCc3ncnc(N4CCCC4)c3CC2)n1.O=C(O)C(F)(F)F | -17.07% |
| Cn1cc(CN2CCCC23CCN(c2nc4ccccc4s2)CC3)cn1 | 50.94% |
| Fc1cnc(N2CCCC3(CCN(c4ncccn4)C3)C2)nc1 (stereo not drawn) | -118% |
| Cc1cc(CN2CCC(C3CCN(Cc4cccnc4)CC3)C2)[nH]n1 (stereo not drawn) | 8.003% |
| CSCc1cccc(S(=O)(=O)NCCO)c1 | -54.99% |
| CC(C)Nc1nc(N2CCCC2)nc2c1CN(C)CC2 | 48.45% |
| Cc1nn(CC(O)CN2CCC(C)CC2)c(=O)c(C#N)c1C (stereo not drawn) | -55.82% |
| Cc1cc(CN2CCN(c3ccc4nncn4n3)CC2)no1 | -4.981% |
| Cc1cc(N2CCC(NCCOc3ccccc3)CC2)nc(C)n1 | 74.5% |

| SMILES | Percent Effect |
| --- | --- |
| CO[C@@H]1CCN(Cc2nccs2)C[C@@H]1Cc1cccc(C)c1.O=C(O)C(F)(F)F | -13.39% |
| COCCCN(C)c1nc(-c2ccncc2)nc2c1CCN(C(C)=O)C2 | -86.15% |
| CC(=O)N1CC(C)CN(C(=O)c2cnccn2)c2ccccc21 (stereo not drawn) | -30.69% |
| Cc1cc(C)cc(CN2C[C@H]3COC[C@H](N4CCN(C)CC4)[C@H]3C2)c1.O=C(O)C(F)(F)F.O=C(O)C(F)(F)F.O=C(O)C(F)(F)F | 93.63% |
| Cc1ccc(CN2CCC3(CC2)CCN(Cc2ccoc2)CC3)cc1.O=C(O)C(F)(F)F.O=C(O)C(F)(F)F | 92.5% |
| CCOCC1CN(S(=O)(=O)CC)Cc2cnn(CC3CC3)c21.O=C(O)C(F)(F)F (stereo not drawn) | -13.24% |
| CC(=O)N(C)c1nc(CN2CCCCC2Cn2cncn2)cs1 (stereo not drawn) | -131.1% |
| CN(C)CCN1CCN(Cc2nccs2)Cc2cccnc21.O=C(O)C(F)(F)F.O=C(O)C(F)(F)F.O=C(O)C(F)(F)F | 5.575% |
| Cc1nn(C)c(N(C)C)c1CNC1CCOc2c(F)cccc21 (stereo not drawn) | -94.95% |
| COc1ccc(Oc2cccc(C#N)n2)cc1CN1CCCC1 | -26.21% |
| Cc1cc(F)cc2c(N3CCC(S(N)(=O)=O)CC3)c(C#N)cnc12 | -75.95% |
| O=C(Cc1cccnc1)NCCSc1ccccc1F | -31.8% |
| CC(COc1ccccc1)NCc1cn2ccccc2n1 (stereo not drawn) | -27.04% |
| CNC(=O)C1(c2cnccn2)CCCN1C(=O)c1cccnc1OC (stereo not drawn) | -138.6% |
| O=C(CN1CCCS1(=O)=O)Nc1ccc(OC2CCCC2)cc1 | -131% |
| Cc1ccc(CN(C)C(=O)c2ccc(NC3CC3)nc2)o1 | -155.8% |
| Cc1cccc(NC(=O)C2CSc3ncc(C)c(=O)n3C2)n1 (stereo not drawn) | -106.9% |
| CCC(O)(CNCc1cc[nH]n1)c1ccc(Br)cc1 (stereo not drawn) | 76.25% |
| Cc1cccc2c(CCNC(=O)NCC[S+](C)[O-])c[nH]c12 (stereo not drawn) | -101.3% |
| Cn1ccnc1CN1CCCCC1c1nc(-c2ccccc2)no1 (stereo not drawn) | -149.2% |
| Cc1csc(C(=O)N2CCCC(c3[nH]ncc3S(C)(=O)=O)C2)c1 (stereo not drawn) | -79.4% |
